Results taken from PubChem BioAssay (NCATS).
Where “and” joins values, the source holds several entries; their conditions need not be identical. Identical values can stand only once. Inconclusive results are not listed. Entries that show only a call come without a potency. A structure can be active in one record and inactive in another. Calls of active or inactive are those of the source. Calls follow the shape of the dose curve; as a rule, active = well fitted curve in the direction sought with a large enough effect; inconclusive = small, poorly fitted or top-dose-only effect, or another doubt; inactive = no such curve, though single readings can be large; an effect the other way counts as inactive or inconclusive.

Tests used:
[1] = Viability qHTS for spleen associated tyrosine kinase inhibitor (SYKi) naive MV4-11 cells (AID 1963823); conditions: MV4-11 AML viability, CellTiter-Glo luminescence, 72 h; series mostly up to 45 µM; also: nearly all actives have a fitted effect of over 40% in size
Method in brief: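 Luminescence from CellTiter-Glo, developed 10 min at room temperature, gave viability of MV4-11 cells never exposed to SYK inhibitor. Cells (500/well) had been incubated with compounds for 72 hr under standard culture conditions.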

[2] = Cellular viability qHTS for adrenocortical cancer (ACC) cell line NCI-H295R (AID 1963990); conditions: CellTiter-Glo ATP luminescence, 48 h; series mostly up to 46.1 µM; also: nearly all actives have a fitted effect of over 60% in size
Method in brief: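 Luminescent ATP read-out (CellTiter-Glo, 20 min RT) after 48 h drug exposure of NCI-H295R cells; a titration up to 46 uM final. Data normalized to doxorubicin (100% inhibition) and DMSO (0%); 4-parameter fit gives IC50, max response.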

[3] = Cellular viability qHTS for adrenocortical cancer (ACC) cell line SW-13 (AID 1963989); conditions: SW-13 ACC cells viability, CellTiter-Glo, 48 h; activity (max response): stronger effect = lower value; also: nearly all actives have a fitted effect of over 65% in size;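 as to activity (max response): cells grown in serum-free medium with ITS supplement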
Method in brief: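 SW-13 cells in ITS-supplemented serum-free DMEM were plated overnight, then exposed for 48 h at 37C to compound titrations (up to 46 uM final). Viability was read by CellTiter-Glo luminescence; four-parameter logistic fits gave IC50 and efficacy.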
Potency is read from the fitted curve at half-maximal effect.

In the case of `CCCOC(=O)c1ccc(N)cc1`, the Potency [1] is reported as “inactive” and the Potency [2] is reported as “inactive”.

For `Nc1ccc(C(=O)Oc2ccccc2)c(O)c1`, the Potency [1] was “inactive”, the activity (max response) [3] was -6.48% (inactive) and the Potency [2] was “inactive”.

In the case of `CSc1ccc(/C=C2/C(C)=C(CC(=O)O)c3cc(F)ccc32)cc1`, the Potency [1] is reported as “inactive” and the Potency [2] is reported as 25.9 µM (active).

For `CC1(C)O[C@@H]2C[C@H]3[C@@H]4CCC5=CC(=O)C=C[C@]5(C)[C@H]4[C@@H](O)C[C@]3(C)[C@]2(C(=O)CO)O1`, the Potency [1] was “inactive”, the activity (max response) [3] was -6.19% (inactive) and the Potency [2] was “inactive”.

With `COC(=O)/C=C/C(=O)OC` the Potency [1] was “inactive”, the activity (max response) [3] was -9.41% (inactive) and the Potency [2] was “inactive”.

In the case of `COc1cc(N2CCC(N3CCN(C)CC3)CC2)ccc1Nc1ncc(Cl)c(Nc2ccccc2S(=O)(=O)C(C)C)n1`, the Potency [1] is reported as 92 nM (active) and 148 nM (active), the Potency [3] is reported as 5.01 µM (active) and the Potency [2] is reported as 1.12 µM (active).

In the case of `CC(=O)OCC(=O)[C@@]12OC(C)(C)O[C@@H]1C[C@H]1[C@@H]3C[C@H](F)C4=CC(=O)C=C[C@]4(C)[C@@]3(F)[C@@H](O)C[C@@]12C`, the Potency [1] is reported as “inactive and 93.4 nM (active)” and the Potency [2] is reported as “inactive”.

With `COC(=O)N(C)c1c(N)nc(-c2nn(Cc3ccccc3F)c3ncccc23)nc1N` the Potency [1] was “inactive”, the activity (max response) [3] was -4.16% (inactive) and the Potency [2] was “inactive”.

In the case of `CNC(=O)c1ccccc1Nc1nc(Nc2ccc3c(c2OC)CCC[C@@H](N2CCN(CCO)CC2)C3)ncc1Cl`, the Potency [1] is reported as 366 nM (active), the Potency [3] is reported as 15.8 µM (active) and the Potency [2] is reported as 2.82 µM (active).

With `COc1ccc(C(=O)N2CCN(c3ccc4c(c3)CCC(=O)N4)CC2)cc1OC` the Potency [1] was “inactive”, the activity (max response) [3] was 5.3% (inactive) and the Potency [2] was “inactive”.
